# In the library only some 10% were active in any assay of this set; here they are far more common.
# HPGD block = blocks human HPGD enzyme activity; P15428; purified HPGD, NADH fluorescence kinetic, PGE2 substrate; Potency, µM, for inactives: at the highest dose activity change, negative = inhibition, most hits filed as inhibitors; actives 4.3% (n = 150,000); AID 894; active means well fitted inhibition curve with a large enough effect, not every such curve was filed as active; inconclusive means small, poorly fitted or top-dose-only effect, or another doubt; inactive means no such curve, though single readings can be large or run the other way; further: potency means the concentration at half of the fitted maximal effect
#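 20 nM HPGD preincubated 15 min at room temperature with compound in 50 mM Tris-HCl pH 8, 0.01% Tween 20. Started with 1 mM NAD+ and 30 uM prostaglandin E2; NADH fluorescence (360/450 nm) read 5 times over 30-s intervals, last minus first.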
# ALDH1A1 inh = ALDH1A1 (human) enzyme inhibition | P00352 | Purified ALDH1A1, NADH fluorescence, propionaldehyde substrate | Potency, µM (top dose mostly 75.3 µM), without a hit: at the highest dose activity, negative = inhibition, hits mostly inhibitors | actives 7.3% (n = 220,000) | AID 1030; active means well fitted inhibition curve with a large enough effect, not every such curve was filed as active; inconclusive means small, poorly fitted or top-dose-only effect, or another doubt; inactive means no such curve, though single readings can be large or run the other way;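 further: potency means the concentration at half of the fitted maximal effect; plate controls were no enzyme wells and a reference inhibitor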
# GLA spleen mod = inhibits or activates alpha-galactosidase in human spleen homogenate. actives 0.008% (n = 240,000). P06280. Potency, µM (titrated, usually from 80 µM), for inactives: at the highest dose activity change, negative = inhibition, hits mostly inhibitors. human spleen homogenate, 4MU-alpha-Gal fluorescence, 40 min;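 further: potency means the concentration at half of the fitted maximal effect; 0% = enzyme with vehicle and -100% = no enzyme basal signal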
#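 Fluorogenic readout (Ex 365/Em 440 nm) of 4-methylumbelliferone released from 1 mM 4-MU-alpha-galactoside by spleen homogenate, 40 min at 37C, pH 5.0. Data normalized to no-enzyme and enzyme controls; Hill-equation AC50 from compound titrations.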
# GLA inh pH 4.5 = blocks human alpha-galactosidase A at pH 4.5 | 230,000 tested, under 10 active | purified enzyme, 4-MU-alpha-Gal fluorescence, pH 4.5 | AID 1467 | activity change, negative = inhibition, % at 105 µM | P06280;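 further: 0% = full activity with enzyme and -100% = basal without enzyme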
# PNC assembly inh = inhibitors of perinucleolar compartment assembly; PC3M PTB-GFP, PNC prevalence imaging, 16 h; stronger effect = lower value; activity change (PNC), negative = inhibition, % at 10 µM; actives 3.1% (n = 140,000); AID 2417;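 active means readout at or below -70, meaning at least 70% loss of cells showing the perinucleolar compartment, a nuclear body marking cancer cells; inconclusive means readout between -30 and a set limit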;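 further: plate controls were DMSO wells for no effect and camptothecin positive control wells for full effect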
#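 PC3M cells stably expressing PTB-GFP, 750–1000 cells/well, treated 16 h at 37 °C with compound (23 nl of library stock), in duplicate. After paraformaldehyde fixation and Hoechst stain, imaged at 20x; PNC prevalence scored by image analysis.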
# 12-hLO inh = 12-hLO (ALOX12) enzyme inhibition | Potency, µM (highest dose often 57.1 µM), for inactives: at the highest dose activity change, negative = inhibition, hits mostly inhibitors | actives 0.12% (n = 150,000) | P18054 | purified 12-hLO, xylenol orange hydroperoxide absorbance; further: potency means the concentration at half of the fitted maximal effect; nearly all actives have a fitted effect of over 55% in size
# Target sequence (P18054 whole entry, looked up): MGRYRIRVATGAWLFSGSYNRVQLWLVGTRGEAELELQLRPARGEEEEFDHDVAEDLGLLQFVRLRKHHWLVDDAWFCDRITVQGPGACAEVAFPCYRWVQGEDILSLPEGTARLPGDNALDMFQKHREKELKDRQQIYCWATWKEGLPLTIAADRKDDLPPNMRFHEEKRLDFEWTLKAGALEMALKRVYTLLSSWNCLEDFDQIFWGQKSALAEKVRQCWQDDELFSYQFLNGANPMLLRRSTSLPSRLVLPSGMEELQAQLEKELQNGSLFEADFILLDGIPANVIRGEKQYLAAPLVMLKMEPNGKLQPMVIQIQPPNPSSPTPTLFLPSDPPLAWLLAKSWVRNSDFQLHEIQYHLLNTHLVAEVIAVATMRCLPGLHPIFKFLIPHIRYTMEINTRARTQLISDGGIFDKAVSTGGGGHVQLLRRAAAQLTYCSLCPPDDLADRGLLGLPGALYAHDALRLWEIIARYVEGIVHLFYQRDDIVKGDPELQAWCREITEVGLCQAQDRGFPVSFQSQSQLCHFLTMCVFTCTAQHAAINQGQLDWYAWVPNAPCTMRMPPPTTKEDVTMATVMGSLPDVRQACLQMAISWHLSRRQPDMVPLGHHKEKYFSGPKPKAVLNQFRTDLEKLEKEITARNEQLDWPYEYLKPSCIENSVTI
#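 Lipoxygenase turnover measured by absorbance at 573 and 405 nm after Fe-XO development. Human 12hLO 150 nM, arachidonate 40 uM, pH 7.0 Hepes buffer with detergent; 15 min compound preincubation, 30 min reaction.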
# * hit, by the source's call; ? = inconclusive; . = no result shown; [ ] = another dose, or the depositor's remark. Unless noted, the call rests on the fitted dose curve; in most records, active means well fitted curve in the direction sought with a large enough effect; inconclusive means small, poorly fitted or top-dose-only effect, or another doubt; inactive means no such curve, though single readings can be large; an effect the other way counts as inactive or inconclusive. Unless noted, on the % scale 0 is the no-effect control and ±100 the full control effect.
SMILES,HPGD block,ALDH1A1 inh,GLA spleen mod,GLA inh pH 4.5,PNC assembly inh,12-hLO inh
COc1ccc(Nc2nc(-c3cc4cccc(OC)c4oc3=O)cs2)cc1,-12.3%,22.4µM*,-15.0%,1.4,13.7,2.4%
COc1ccccc1N1C(=O)S/C(=C\c2cc(C)n(C)c2C)C1=O,.,14.1µM*,-12.5%,-10.7,.,.
Cc1cc([N+](=O)[O-])cc(/C=N\NC(=O)C2COc3ccccc3O2)c1O (configuration not stated),.,.,3.1%,-4.0,.,.
CCc1ccc(N(CC(=O)Nc2nc3ccc(C)cc3s2)S(=O)(=O)c2c(C)noc2C)cc1,-17.1%,0.0%,-3.5%,-6.6,48.3,-21.5%
C=C(C)CNC(=S)Nc1nc2c(cc1C(=O)OCC)CCCC2,-13.0%,1µM*,-12.0%,-5.6,-15.2,-0.5%
COc1cccc2sc(Nc3nc(-c4cc5ccccc5oc4=O)cs3)nc12,?,?,9.0%,-0.5,-83.5*,-3.1%
Cc1ccc(C)c(S(=O)(=O)NCc2ccc(C(=O)N3CCCCCC3)cc2)c1,7.08µM*,-4.6%,-1.8%,-0.6,?,-1.8%
O=C(Cc1cccc2ccccc12)NCC1CCCO1 (configuration not stated),-18.1%,3.8%,-14.0%,-0.2,-12.7,-3.5%
O=C(O)C/C=C(\NC(=O)OCc1ccccc1)C(=O)OCc1ccccc1,.,0.282µM*,0.1%,6.3,.,.
O=C(CSc1nnc(-c2ccco2)n1Cc1ccccc1)c1ccccc1,28.2µM*,?,-13.3%,0.4,-21.8,-9.9%
CCCCCCC(=O)Nc1cc2c(C)cc(=O)oc2cc1C,-17.2%,5.01µM*,8.8%,-7.1,-119.2*,5.0%
COc1ccc(-c2nc3ccccc3c(=O)o2)cc1OC,?,?,4.4%,3.9,-4.6,-4.0%
COc1ccc(S(=O)(=O)NCc2ccccn2)cc1,2.4%,4.1%,-3.4%,-2.4,-13.6,3.0%
CCN(CC)S(=O)(=O)c1cc(NS(=O)(=O)c2cccc(Cl)c2)ccc1C,-4.0%,17.8µM*,-1.6%,-14.1,75.0,0.6%
O=S(=O)(c1ccc(Cl)c(NC(=S)N/N=C/c2c(F)cccc2F)c1)N1CCOCC1,.,-15.2%,9.1%,-8.1,-13.7,-6.3%
Cc1cc(CN(C)C(=O)CC2C(=O)NCCN2Cc2c(F)cccc2Cl)n[nH]1 (configuration not stated),.,15.8µM*,0.0%,2.2,.,.
CCc1ccc2[nH]c(=O)c(CN(Cc3ccccc3)Cc3nnnn3Cc3ccco3)cc2c1,-24.9%,12.6µM*,-2.3%,-17.5,?,?
CN1CCc2c(sc3nc(NN)n(Cc4ccccc4)c(=O)c23)C1,.,31.6µM*,-4.8%,-7.8,.,.
CCOC(=O)NC1(NCc2ccccc2)Oc2ccccc2O1,-9.0%,22.4µM*,5.1%,-4.0,13.0,3.9%
O=C(NCc1ccco1)c1cnn2c1NC(c1ccccc1)CC2C(F)(F)F (configuration not stated),28.2µM*,-4.2%,?,1.2,?,-3.0%
C/C(=N\NC(=O)Cc1ccc(F)cc1)c1ccc(O)cc1,.,-5.6%,3.0%,-17.5,.,.
Cc1ccc(NC2=C(NC(=O)c3ccccc3)C(=O)c3ccccc3C2=O)cc1Cl,20µM*,20µM*,-0.7%,-5.5,-22.3,-1.7%
CCOc1ccc(-c2nc(-c3cccnc3)no2)cc1,-25.9%,2.4%,15.1%,2.6,-100.0*,15.5%
CS(=O)(=O)c1ccc(CNC(=O)[C@@H]2C[C@H]2[C@@H](NP(=O)(c2ccccc2)c2ccccc2)c2ccccc2)cc1,-11.7%,-7.7%,8.0%,1.6,.,-2.8%
O=C(COC(=O)c1ccncc1)c1ccc(Br)cc1,.,4.5%,1.0%,-4.5,.,.
SMILES,HPGD block,ALDH1A1 inh,GLA spleen mod,GLA inh pH 4.5,PNC assembly inh,12-hLO inh
CC(C)C1=CC2=CC[C@@H]3[C@@](C)(C(=O)O)CCC[C@]3(C)C2CC1 (some centres not stated),-10.0%,?,-6.8%,-3.6,.,-4.7%
CCCCN1CCC[C@H]1CNC(=O)c1cc(C#N)c2ccccc2c1OC,.,.,6.7%,.,.,.
c1ccc(Cc2nnc3sc(-c4cccnc4)nn23)cc1,14.1µM*,11.2µM*,6.8%,-1.6,?,-6.3%
C=CCn1c(=O)c2c(nc(-c3ccccc3)n2C)n(C)c1=O,.,?,-13.1%,.,.,.
O=C(Nc1cccc(O)c1)c1cc(-c2ccco2)on1,-14.9%,0.5%,0.7%,0.8,-26.0,2.7%
Brc1ccc(C2Nc3cccc4cccc(c34)N2)s1,-20.5%,?,-4.0%,-1.9,-19.6,-20.8%
Cc1ccccc1C(=O)NC(=S)Nc1sc2c(c1C#N)CCC(C)C2 (configuration not stated),-21.1%,10µM*,8.8%,-11.3,?,?
Cc1nc(C/C(=N\Nc2ccccc2)c2ccc(O)cc2O)cs1,.,3.16µM*,-6.0%,7.1,.,.
CCOC(=O)C1CCN(c2ncnc3c2cnn3-c2ccccc2)CC1,-3.5%,?,2.5%,-0.3,12.9,-1.1%
COc1cccc(C(=O)NC(=S)Nc2nnn(C)n2)c1,?,22.4µM*,3.8%,8.7,-7.4,-8.2%
O=c1[nH]n2c(=O)c3c([nH]c2c1N=Nc1cccc(C(F)(F)F)c1)CCCC3,-26.6%,0.2%,0.6%,-1.7,-19.1,2.1%
CCOP(=O)(c1ccccc1)c1nc(-c2ccc(F)cc2)oc1N1CCCCC1 (configuration not stated),-11.1%,-14.7%,5.2%,0.4,-87.4*,-8.3%
COC(=O)c1cc(NS(=O)(=O)c2ccc(C)c3ccccc23)ccc1N1CCOCC1,.,.,9.9%,-7.8,.,.
COc1ccccc1NC(=O)CC1C(=O)Nc2ccccc2N1C(=O)c1ccccc1 (configuration not stated),.,-12.0%,1.8%,5.4,.,.
CC(NC(=O)COc1ccccc1-c1ccccc1)c1ccccc1 (configuration not stated),-6.6%,-2.5%,-0.8%,-2.0,31.2,-2.8%
Cc1ccc(C2N(c3ccc(F)cc3)C(=O)C3CCCN32)cc1 (configuration not stated),-11.1%,5.8%,8.0%,1.1,-10.6,-8.5%
CC(C)(C)OC(=O)N1CCC(C(=O)N2CCOCC2)CC1,-4.0%,1.7%,-4.5%,-1.1,26.9,-3.5%
NC(=S)Nc1cccc2cnccc12,-2.9%,13.0%,1.4%,9.1,21.1,4.1%
CCOc1cc(-c2nc(C)c(C(C)=O)n2O)ccc1OCC(=O)Nc1cccc(C)c1,.,?,4.8%,5.5,.,.
CCCCNC(=O)Cc1coc2ccc3ccccc3c12,14.1µM*,-0.9%,3.6%,5.9,32.9,-0.1%

# Screening results from PubChem.
